Compound activity as filed in PubChem.
A selection: hits, their analogues and other compounds. The true share with any hit is near 7.2%.
Efflux pump inh – inhibitors of Candida efflux pumps in yeast, primary screen, S. cerevisiae, Nile Red, multiplex; AID 485275, 2010; 330,000 compounds, 0.44% hits; inhibition, % at 10 µM; S. cerevisiae Candida pump triplex;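 active = plate passing quality check with inhibition over a set limit, or well fluorescence over plate mean plus 4 SD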;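 note: Nile Red retained in pooled yeast measured as flow cytometry median fluorescence; 0% = buffer negative control and 100% = Enniatin B positive control; higher means more Nile Red kept so more efflux inhibition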
SUMO Mot1 rescue – yeast Mot1-301 growth rescue at high temperature, primary screen, SUMOylation pathway inhibitor project, S. cerevisiae, ATP luminescence, 38.5C; 320,000 compounds, 1% hits; AID 2716, 2010; S. cerevisiae Mot1-301 growth rescue; percent above DMSO median, 100 means doubled; growth rescue, % at 18.8 µM;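 active = every valid replicate shows activation above 250% relative to neutral control wells; inactive = the rest, any valid replicate at or below 250%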;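 note: OY570 slx delta 5 strain wells were the positive control but not used for scaling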
ALR inh – inhibitors of human ALR sulfhydryl oxidase, primary screen, biochemical, H2O2 detection, HRP-luminol luminescence, single point; 290,000 compounds, 3.8% hits; FAD-linked sulfhydryl oxidase ALR (Homo sapiens), P55789; inhibition, % (test concentration not listed); AID 485317, 2010; purified ALR, DTT oxidation;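 active = mean replicate inhibition above about 79%, with every replicate also reaching it, limit read from the data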
Bfl-1 A1 inh – caspase 3/7 activation in MEF A1-2A-BIM cells, primary screen, A1 inhibitor project, cell-based, luminescence, HTS; caspase activation, % (concentration not given with the values); 330,000 compounds, 0.066% hits; Caspase-Glo 3/7 luminescence, 3 h; percent of clofoctol response, vehicle zero;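 active = over half of replicate activation scores above 10%, or exactly half above 10 with the replicate mean above 10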
AHR act – AHR activators, primary screen, cell-based, luminescence, luciferase reporter, human. Aryl hydrocarbon receptor (Homo sapiens), P35869. AHR-responsive luciferase reporter cells. activation, % at 5 µM. 320,000 compounds, 2.5% hits. AID 2796, 2010; in the data active = activation above about 47%;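 note: 0% = vehicle wells and 100% = reference agonist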
Target sequence (P35869 whole entry, looked up): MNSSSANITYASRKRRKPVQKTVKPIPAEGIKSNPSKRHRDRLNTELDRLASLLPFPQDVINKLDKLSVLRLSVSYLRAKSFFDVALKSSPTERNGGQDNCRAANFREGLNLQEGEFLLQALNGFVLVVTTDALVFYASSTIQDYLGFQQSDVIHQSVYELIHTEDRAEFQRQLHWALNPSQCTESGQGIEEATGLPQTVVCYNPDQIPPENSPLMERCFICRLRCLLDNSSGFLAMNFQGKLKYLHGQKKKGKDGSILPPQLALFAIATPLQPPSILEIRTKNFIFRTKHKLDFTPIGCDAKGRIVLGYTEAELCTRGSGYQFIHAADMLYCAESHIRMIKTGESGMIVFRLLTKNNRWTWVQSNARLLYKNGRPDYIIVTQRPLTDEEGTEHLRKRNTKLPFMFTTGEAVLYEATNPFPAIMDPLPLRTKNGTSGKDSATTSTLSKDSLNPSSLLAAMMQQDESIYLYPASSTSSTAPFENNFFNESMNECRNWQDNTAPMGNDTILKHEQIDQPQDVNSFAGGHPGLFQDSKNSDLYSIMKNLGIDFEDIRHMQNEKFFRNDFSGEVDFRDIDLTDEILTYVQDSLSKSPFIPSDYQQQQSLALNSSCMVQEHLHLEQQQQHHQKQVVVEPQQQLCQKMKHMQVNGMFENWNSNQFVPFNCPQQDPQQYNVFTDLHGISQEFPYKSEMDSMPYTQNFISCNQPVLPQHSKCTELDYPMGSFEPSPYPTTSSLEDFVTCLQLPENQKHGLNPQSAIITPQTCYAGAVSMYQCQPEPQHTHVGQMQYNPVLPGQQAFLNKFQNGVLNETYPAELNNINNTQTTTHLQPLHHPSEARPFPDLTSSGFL
VLA-4 inh – inhibition in human VLA-4 binding assay, primary screen, VLA-4 allosteric modulator project, MLPCN library, flow cytometry, VLA-4 expressing cells | Integrin alpha-4 (Homo sapiens), P13612 | ligand binding flow cytometry | inhibition, % (about 7 µM as worked out from the volumes in the protocol) | 330,000 compounds, 0.2% hits | AID 2557, 2010; in the data active = inhibition above about 50%
Yeast cmpd fluor – compound fluorescence in yeast efflux pump counter-screen | shares compounds with Efflux pump inh | S. cerevisiae AD/pABC3, flow cytometry | fluorescence ratio to DMSO, % at 10 µM | 1,700 compounds, 4% hits | AID 588517;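 active = fluorescence ratio to DMSO above its plate's cutoff, the plate mean ratio plus 5 SD, cut at about 210% in these data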;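 note: unstained yeast with no Nile Red so the signal is compound autofluorescence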
CaMdr1 efflux inh – inhibitors of Candida albicans Mdr1 efflux, confirmation, flow cytometry, singleplex, Cherry Pick1 set; AID 588518, 2011; 1,700 compounds, 1% hits; inhibition, % at 10 µM; shares compounds with Efflux pump inh; S. cerevisiae AD/CaMDR1, Nile Red efflux; in the data active = inhibition above about 26%;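 note: 0% = DMSO vehicle and 100% = reference inhibitor; higher means more Nile Red retained so more efflux inhibition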
Cdr2 pump inh – inhibitors of Candida albicans Cdr2 efflux pump, confirmation, S. cerevisiae AD/CaCDR2, flow cytometry, cherry pick 1, singleplex; 1,700 compounds, 4% hits; Nile Red retention ratio vs DMSO, % at 10 µM; shares compounds with Efflux pump inh; Nile Red retention; in the data active = Nile Red retention ratio vs DMSO above about 190%;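 note: higher ratio means more blocking of Cdr2 efflux of the dye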
Cdr1 pump inh – inhibitors of Candida albicans Cdr1 efflux pump, confirmation, S. cerevisiae AD/CaCDR1, flow cytometry, cherry pick 1, singleplex; shares compounds with Efflux pump inh; Nile Red efflux; AID 588522, 2011; 1,700 compounds, 1% hits; inhibition, % at 10 µM;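 active = inhibition above the screen-wide mean plus twice its standard deviation, cut at about 32% in these data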
* marks the source's active call; other numbers are inactive results.

For CCSc1cc(N2CCCC2)nc(-c2ccc(C)cc2)n1 the results were Efflux pump inh -0.4, SUMO Mot1 rescue -4.1, ALR inh -6.5, Bfl-1 A1 inh -0.4, AHR act 1.9, VLA-4 inh 0.0, Yeast cmpd fluor 109.9, CaMdr1 efflux inh -0.1, Cdr2 pump inh 103.6 and Cdr1 pump inh 0.0.
CCOC(=O)C1CCCN(C2=NC(=O)/C(=C/c3ccc(OC)cc3OC)S2)C1 (centres undefined) was read as Efflux pump inh 0.0, SUMO Mot1 rescue -1.2, ALR inh 13.3, Bfl-1 A1 inh -1.1 and VLA-4 inh 3.1.
Screening CCC1(c2ccccc2)NC(=O)N(CC(=O)N(C)Cc2ccccc2)C1=O (centres undefined) returned Efflux pump inh 1.1*, SUMO Mot1 rescue 12.0, Bfl-1 A1 inh 0.9, AHR act -0.2, VLA-4 inh 10.9, Yeast cmpd fluor 98.9, CaMdr1 efflux inh -0.3, Cdr2 pump inh 112.4 and Cdr1 pump inh -0.1.
`CCCOC(=O)c1ccc(NC(=O)C2C3CCC(C3)C2C(=O)O)cc1` (centres undefined) gave Efflux pump inh 15.2*, SUMO Mot1 rescue 19.8, ALR inh -6.4, Bfl-1 A1 inh 0.4, AHR act 4.0, VLA-4 inh 0.7, Yeast cmpd fluor 104.6, CaMdr1 efflux inh 0.1, Cdr2 pump inh 101.8 and Cdr1 pump inh -0.1.
For Cc1ccc(CN2CC(C(=O)Nc3ccc(S(=O)(=O)N4CCCCC4)cc3)CC2=O)cc1 (centres undefined) the results were Efflux pump inh 16.2*, SUMO Mot1 rescue -11.4, Bfl-1 A1 inh 0.1, AHR act -5.7, VLA-4 inh -8.7, Yeast cmpd fluor 96.6, CaMdr1 efflux inh -0.2, Cdr2 pump inh 110.3 and Cdr1 pump inh 0.1.
Screening O=C(Nc1ccccc1C(=O)O)c1ccc(NC(=O)c2ccc(Br)o2)cc1 returned Efflux pump inh 0.2, SUMO Mot1 rescue 120.4, ALR inh 15.8, Bfl-1 A1 inh -1.9, AHR act -1.6, VLA-4 inh 10.9, Yeast cmpd fluor 103.4, CaMdr1 efflux inh -0.1, Cdr2 pump inh 93.0 and Cdr1 pump inh 0.0.
Screening O=C(NCc1ccc(Cl)cc1)N1CCc2ccccc2C1 returned Efflux pump inh 1.3*, SUMO Mot1 rescue 330.4, ALR inh -3.4, Bfl-1 A1 inh 0.4, AHR act 3.0, VLA-4 inh 1.0, Yeast cmpd fluor 105.7, CaMdr1 efflux inh -0.2, Cdr2 pump inh 108.1 and Cdr1 pump inh -0.1.
For CCC(C)C(=O)Nc1nnc(CCc2ccccc2)s1 (centres undefined) the results were Efflux pump inh 1.2*, SUMO Mot1 rescue 36.2, ALR inh 24.3, Bfl-1 A1 inh 0.3, AHR act -1.6, VLA-4 inh -3.5, Yeast cmpd fluor 106.8, CaMdr1 efflux inh 0.0, Cdr2 pump inh 95.4 and Cdr1 pump inh -0.2.
For O=C(NN=C1CCCC1)c1ccccc1OCCOc1ccccc1 the results were Efflux pump inh -0.1, SUMO Mot1 rescue -2.4, ALR inh 0.8, Bfl-1 A1 inh 0.7, AHR act 30.7 and VLA-4 inh 33.6.
COc1ccc(-c2nc(NC(=O)CSc3nnc(C)s3)ns2)cc1 was read as Efflux pump inh 0.8*, SUMO Mot1 rescue 1.8, ALR inh -13.2, Bfl-1 A1 inh -0.2, AHR act -0.9, VLA-4 inh -0.6, Yeast cmpd fluor 100.2, CaMdr1 efflux inh 0.0, Cdr2 pump inh 101.5 and Cdr1 pump inh 0.1.
Screening Cc1ccc(Cn2nnc3c(=O)[nH]c(C4CCN(S(=O)(=O)c5ccccc5)CC4)nc32)cc1 returned Efflux pump inh -0.2, SUMO Mot1 rescue 7.2, ALR inh 0.1, Bfl-1 A1 inh 0.3, AHR act -1.2, VLA-4 inh 4.9, Yeast cmpd fluor 102.2, CaMdr1 efflux inh -0.5, Cdr2 pump inh 110.3 and Cdr1 pump inh -0.1.
CCOc1cc(C2C3=C(CCCC3=O)Nc3nc(C(=O)OC)nn32)ccc1OC (centres undefined) was read as Efflux pump inh 1.4*, SUMO Mot1 rescue 44.4, ALR inh -20.7, Bfl-1 A1 inh 0.1, AHR act 2.2, VLA-4 inh -14.1, Yeast cmpd fluor 103.4, CaMdr1 efflux inh 0.0, Cdr2 pump inh 99.3 and Cdr1 pump inh 0.2.
COc1cc(/C=C/C(=O)OCC(=O)NCC2CCCO2)ccc1OCC#N (centres undefined) was read as Efflux pump inh 6.5*, SUMO Mot1 rescue 111.9, ALR inh 3.4, Bfl-1 A1 inh -0.1, AHR act 2.0, VLA-4 inh 6.1, Yeast cmpd fluor 97.8, CaMdr1 efflux inh -0.2, Cdr2 pump inh 89.9 and Cdr1 pump inh 0.0.
Cc1c(NC(=O)c2ccc(N3CCCC3)c([N+](=O)[O-])c2)cccc1-c1nc2ccccc2s1 was read as Efflux pump inh -0.1, SUMO Mot1 rescue 11.2, Bfl-1 A1 inh -0.1, AHR act -4.2 and VLA-4 inh -25.8.
Screening COc1ccc(NC(=O)c2cc(CC(C)C)nc3ccccc23)cc1 returned Efflux pump inh -0.1, SUMO Mot1 rescue -16.9, ALR inh -2.6, Bfl-1 A1 inh 1.3, AHR act 0.8 and VLA-4 inh 17.2.
For CCC(C(=O)N1CCC(N2CCCCC2)CC1)n1nc(C)c2sc3ccccc3c2c1=O (centres undefined) the results were Efflux pump inh 0.0, SUMO Mot1 rescue 5.2, ALR inh -1.3, Bfl-1 A1 inh 0.3, AHR act 1.5 and VLA-4 inh 3.5.
For O=C1CCCN1CCCNc1ccc2nnc(CCC(=O)N3CCN(c4ccccc4)CC3)n2n1 the results were Efflux pump inh 1.3*, SUMO Mot1 rescue 7.2, ALR inh 22.7, Bfl-1 A1 inh 0.2, AHR act 0.3, VLA-4 inh -2.3, Yeast cmpd fluor 98.9, CaMdr1 efflux inh -0.1, Cdr2 pump inh 89.9 and Cdr1 pump inh 0.0.
Screening Brc1ccc(-c2nc3ccccc3s2)s1 returned Efflux pump inh 0.0, ALR inh 2.7, Bfl-1 A1 inh -0.1, AHR act 16.8 and VLA-4 inh -11.1.
